Experimental data from the supplement of paper PMC8728848.
This is one part of a sample in which the strongest signals are shown more often than they occur.

Legend:
Experiment in all cases: glycan array binding signal (z-score within array); higher = stronger binding
Settings in all cases: glycan notation: IUPAC condensed, linker removed
Fuc(a1-2)Gal = target: Fuc(a1-2)Gal
In short: (§1)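 Glycan array data came from 3228 arrays in the Consortium for Functional Glycomics database, and only arrays with an available protein sequence were kept. Glycan names were put into IUPAC-condensed notation, and columns mapping to the same glycan were averaged. The binding signal is a within-array Z-score, averaged across arrays of one protein sequence run at different concentrations or buffers and across linkers. A negative Z-score can be read as non-binding.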

[1] = target: Fuc(a1-2)Gal(b1-3)GalNAc(b1-4)[Neu5Ac(a2-3)]Gal(b1-4)Glc
In short: as §1

[2] = target: Fuc(a1-2)Gal(b1-4)[Fuc(a1-3)]GlcNAc(b1-2)Man(a1-3)[Fuc(a1-2)Gal(b1-4)[Fuc(a1-3)]GlcNAc(b1-2)Man(a1-6)]Man(b1-4)GlcNAc(b1-4)[Fuc(a1-6)]GlcNAc
In short: as §1

[3] = target: Fuc(a1-2)Gal6S(b1-3)GlcNAc6S
In short: as §1

[4] = target: Fuc(a1-2)Gal6S(b1-4)Glc6S
In short: as §1

[5] = target: Fuc(a1-2)[GalNAc(a1-3)]Gal(b1-4)GlcNAc(b1-2)Man
In short: as §1

[6] = target: Fuc(a1-2)[GalNAc(a1-3)]Gal(b1-4)GlcNAc(b1-6)GalNAc
In short: as §1

[7] = target: Fuc(a1-3)[Gal(b1-4)]Glc6S
In short: as §1

[8] = target: Fuc(a1-3)[Gal3S(b1-4)]Glc
In short: as §1

[9] = target: Gal(a1-3)Gal(b1-3)GlcNAc(b1-3)GalNAc
In short: as §1

[10] = target: Gal(a1-3)[Gal(a1-4)]Gal(b1-4)GlcNAc
In short: as §1

[11] = target: Gal(a1-4)Gal(b1-4)GlcNAc(b1-2)Man(a1-3)[Gal(a1-4)Gal(b1-4)GlcNAc(b1-2)Man(a1-6)]Man(b1-4)GlcNAc(b1-4)GlcNAc
In short: as §1

[12] = target: Gal(a1-4)Gal(b1-4)GlcNAc(b1-3)Gal(b1-4)Glc
In short: as §1

[13] = target: Gal(b1-3)GlcNAc(b1-3)Gal(b1-4)GlcNAc(b1-2)[Gal(b1-3)GlcNAc(b1-3)Gal(b1-4)GlcNAc(b1-6)]Man(a1-6)[Gal(b1-3)GlcNAc(b1-3)Gal(b1-4)GlcNAc(b1-2)Man(a1-3)]Man(b1-4)GlcNAc(b1-4)[Fuc(a1-6)]GlcNAc
In short: as §1

[14] = target: Gal(b1-3)GlcNAc(b1-3)Gal(b1-4)GlcNAc(b1-3)Gal(b1-4)GlcNAc(b1-2)[Gal(b1-3)GlcNAc(b1-3)Gal(b1-4)GlcNAc(b1-3)Gal(b1-4)GlcNAc(b1-6)]Man(a1-6)[Gal(b1-3)GlcNAc(b1-3)Gal(b1-4)GlcNAc(b1-3)Gal(b1-4)GlcNAc(b1-2)Man(a1-3)]Man(b1-4)GlcNAc(b1-4)[Fuc(a1-6)]GlcNAc
In short: as §1

[15] = target: Gal(b1-3)GlcNAc(b1-6)Gal(b1-4)GlcNAc
In short: as §1

[16] = target: Gal(b1-3)[Fuc(a1-4)]GlcNAc
In short: as §1

[17] = target: Gal(b1-4)GlcNAc(b1-2)Man(a1-3)[Gal(b1-4)GlcNAc(b1-2)Man(a1-6)][Gal(b1-4)GlcNAc(b1-4)]Man(b1-4)GlcNAc(b1-4)[Fuc(a1-6)]GlcNAc
In short: as §1

[18] = target: Gal(b1-4)GlcNAc(b1-2)Man(a1-3)[Gal(b1-4)GlcNAc(b1-2)Man(a1-6)][GlcNAc(b1-4)]Man(b1-4)GlcNAc(b1-4)[Fuc(a1-6)]GlcNAc
In short: as §1

[19] = target: Gal(b1-4)GlcNAc(b1-2)Man(a1-6)[Man(a1-3)]Man(b1-4)GlcNAc(b1-4)GlcNAc
In short: as §1

[20] = target: Gal(b1-4)GlcNAc(b1-2)[Gal(b1-4)GlcNAc(b1-4)]Man(a1-3)[GlcNAc(b1-4)][Gal(b1-4)GlcNAc(b1-2)Man(a1-6)]Man(b1-4)GlcNAc(b1-4)GlcNAc
In short: as §1

[21] = target: Gal(b1-4)GlcNAc(b1-3)Gal(b1-4)GlcNAc(b1-3)Gal(b1-4)GlcNAc(b1-3)Gal(b1-4)GlcNAc(b1-2)Man(a1-3)[Gal(b1-4)GlcNAc(b1-3)Gal(b1-4)GlcNAc(b1-3)Gal(b1-4)GlcNAc(b1-3)Gal(b1-4)GlcNAc(b1-2)Man(a1-6)]Man(b1-4)GlcNAc(b1-4)GlcNAc
In short: as §1

[22] = target: Gal(b1-4)GlcNAc(b1-3)Gal(b1-4)GlcNAc(b1-3)Gal(b1-4)GlcNAc(b1-3)Gal(b1-4)GlcNAc(b1-2)Man(a1-3)[Gal(b1-4)GlcNAc(b1-3)Gal(b1-4)GlcNAc(b1-3)Gal(b1-4)GlcNAc(b1-3)Gal(b1-4)GlcNAc(b1-2)Man(a1-6)]Man(b1-4)GlcNAc(b1-4)[Fuc(a1-6)]GlcNAc
In short: as §1

[23] = target: Gal(b1-4)GlcNAc(b1-3)[Fuc(a1-3)GlcNAc(b1-6)]Gal(b1-4)Glc
In short: as §1

[24] = target: Gal3S(b1-3)[Fuc(a1-4)]GlcNAc
In short: as §1

Gal3S(b1-4)GlcNAc = target: Gal3S(b1-4)GlcNAc
In short: as §1

[25] = target: Gal3S(b1-4)[Fuc(a1-3)]GlcNAc
In short: as §1

Gal6S(b1-4)GlcNAc = target: Gal6S(b1-4)GlcNAc
In short: as §1

B1: PX14343F-bfa-562-20-562 (Bacteroides fragilis) (protein)
chain: CDDFLDSFPQDTVTNENFWKSKEDADKVLVDIYASLLPKDAIFFDEAMSDNAYLVWDWWGGAQQVANGSYTTSGEIPTNRWNGSYEVIRKCWFLLEGIEKIEDISEQDKNKIIGETYFMLAYNYYVLTSYFGDVPLVTKTLAIPESKQLVRTPKAEVVDYAINKLKEAAVMLEGLSQEKGRVTADACRFLIARMYLYNGDYSNVLETVKLLEGKYQLYREGDTPYEDLFSGVAENSCEVILSVVCDKRVGEIYTSHGGNGIMLLKGITGEDPYRGVTPSGSLVDAYPMADGRLIHEAGSSYDPKKPYEGRDPRFYQSIVYPTGQIKYLDVETGTVKERLYDPEDPTTVPEHQYNYSQPSATGYMWNKYIDYSVYAMNSVWDCTNDIIVFRYADVLLMKAEALLQTKGESAKEEVCNLIDQLRDRCSCGRVHRENYNSKDELMELLKNERRIELANEGLRYMDLIRWKDAEKNTIVTGVGLTGQMYGAYMRKDGVGKDDKTVDVDNTPRRYIETRYFNASKGYLFPIPQKERDLNPNLTQNPNW
- glycan array binding signal (z-score) (Fuc(a1-2)Gal): -0.039
- glycan array binding signal (z-score) [1]: 0.115
- glycan array binding signal (z-score) [2]: -0.43
- glycan array binding signal (z-score) [3]: 1.48
- glycan array binding signal (z-score) [4]: 0.012
- glycan array binding signal (z-score) [5]: 0.033
- glycan array binding signal (z-score) [6]: -0.301
- glycan array binding signal (z-score) [7]: -0.078
- glycan array binding signal (z-score) [8]: -0.368
- glycan array binding signal (z-score) [9]: -0.716
- glycan array binding signal (z-score) [10]: 3.69
- glycan array binding signal (z-score) [11]: 1.42
- glycan array binding signal (z-score) [12]: -0.481
- glycan array binding signal (z-score) [13]: 1.83
- glycan array binding signal (z-score) [14]: 1.38
- glycan array binding signal (z-score) [15]: -0.369
- glycan array binding signal (z-score) [16]: -0.027
- glycan array binding signal (z-score) [17]: -0.394
- glycan array binding signal (z-score) [18]: -0.937
- glycan array binding signal (z-score) [19]: 0.332
- glycan array binding signal (z-score) [20]: 0.08
- glycan array binding signal (z-score) [21]: 0.79
- glycan array binding signal (z-score) [22]: -0.007
- glycan array binding signal (z-score) [23]: 1.78
- glycan array binding signal (z-score) [24]: -0.53
- glycan array binding signal (z-score) (Gal3S(b1-4)GlcNAc): 0.086
- glycan array binding signal (z-score) [25]: 0.472
- glycan array binding signal (z-score) (Gal6S(b1-4)GlcNAc): 0.658
